Experimental data published in ChEMBL document CHEMBL4513141, “CO-ADD screening of NIH (USA) - Clinical Collection” (2021).
Potency and affinity values are given separately. Square brackets hold non-standard residues; d marks the D form. Peptide text beside a SMILES is read from it. pGlu = O=C1CC[C@@H](C(=O)O)N1; Thz = O=C(O)[C@@H]1CSCN1

test system: Candida albicans; details: 20 µM

**Q.** Which Inhibition does the source give for `CCC1=C[C@H]2CN(C1)Cc1c([nH]c3ccccc13)[C@@](C(=O)OC)(c1cc3c(cc1OC)N(C)[C@H]1[C@@](O)(C(=O)OC)[C@H](OC(C)=O)[C@]4(CC)C=CCN5CC[C@]31[C@@H]54)C2.O=C(O)C(O)C(O)C(=O)O.O=C(O)C(O)C(O)C(=O)O` here?
**A.** 4.55%

**Q.** With `Cl.O.O=C1N(c2ccccc2)c2ccccc2C1(Cc1ccncc1)Cc1ccncc1` as the compound, how does the Inhibition read?
**A.** 3.32%

**Q.** Which Inhibition does the source give for `CC1=C(C(=O)O)N2C(=O)[C@@H](NC(=O)[C@H](N)c3ccccc3)[C@H]2SC1.O` [CEPHALEXIN] here?
**A.** 2.01%

**Q.** With `CO[C@H]1O[C@@H]2O[C@@]3(C)CC[C@H]4[C@H](C)CC[C@@H]([C@H]1C)[C@@]24OO3` as the compound, how does the Inhibition read?
**A.** 19.1%

**Q.** With `COc1cc(C(=O)NC2CCCNC2)cc(OC)c1OC` (stereo not drawn) [TROXIPIDE] as the compound, how does the Inhibition read?
**A.** 5.32%

**Q.** For `CN(C)CC[C@@H](c1ccc(Br)cc1)c1ccccn1.O=C(O)/C=C\C(=O)O` [DEXBROMPHENIRAMINE MALEATE], which Inhibition is on record?
**A.** 1.43%

**Q.** How did the Inhibition turn out when `C[C@H](CS)C(=O)N1CCC[C@H]1C(=O)O` [CAPTOPRIL] was run?
**A.** 2.59%

**Q.** With `COc1ccccc1OCC(O)COC(N)=O` (stereo not drawn) [METHOCARBAMOL] as the compound, how does the Inhibition read?
**A.** 3.99%

**Q.** How did the Inhibition turn out when `Cl.O=C(NCC1CCCCN1)c1cc(OCC(F)(F)F)ccc1OCC(F)(F)F` (stereo not drawn) was run?
**A.** 3.33%

**Q.** Which Inhibition does the source give for `COc1cc2c(cc1OC)C(=O)C(CC1CCN(Cc3ccccc3)CC1)C2.Cl` (stereo not drawn) [DONEPEZIL HYDROCHLORIDE] here?
**A.** 3.08%

**Q.** `COc1cc(C(=O)NS(=O)(=O)c2ccccc2C)ccc1Cc1cn(C)c2ccc(NC(=O)OC3CCCC3)cc12` [ZAFIRLUKAST] was tested. Which Inhibition did it give?
**A.** 0.8%

**Q.** `Cc1ccc(O)c([C@H](CCN(C(C)C)C(C)C)c2ccccc2)c1.O=C(O)C(O)C(O)C(=O)O` [TOLTERODINE TARTRATE] was tested. Which Inhibition did it give?
**A.** 4.41%

**Q.** How did the Inhibition turn out when `CN(Cc1cnc2nc(N)nc(N)c2n1)c1ccc(C(=O)N[C@@H](CCC(=O)O)C(=O)O)cc1.O` was run?
**A.** 12.2%

**Q.** With `CC1=C(CC(=O)O)c2cc(F)ccc2/C1=C\c1ccc([S+](C)[O-])cc1` (stereo not drawn) as the compound, how does the Inhibition read?
**A.** 3.98%

**Q.** With `C#C[C@]1(O)CC[C@H]2[C@@H]3CCC4=CC(=O)CC[C@@H]4[C@H]3CC[C@@]21CC` [LEVONORGESTREL] as the compound, how does the Inhibition read?
**A.** 3.12%

**Q.** How did the Inhibition turn out when `CN(C)CCC(c1ccc(Cl)cc1)c1ccccn1.O=C(O)/C=C\C(=O)O` (stereo not drawn) [CHLORPHENIRAMINE MALEATE] was run?
**A.** 4.73%

**Q.** `C[C@]12CCC(=O)C=C1CC[C@@H]1[C@@H]2C(=O)C[C@@]2(C)[C@H]1CC[C@]2(O)C(=O)CO` [CORTISONE] was tested. Which Inhibition did it give?
**A.** 4.46%

**Q.** With `Cl.c1ccc2c(c1)CCCC2C1=NCCN1` (stereo not drawn) [TETRAHYDROZOLINE HYDROCHLORIDE] as the compound, how does the Inhibition read?
**A.** 3.03%

**Q.** With `CN1CCN(C2=Nc3ccccc3Oc3ccc(Cl)cc32)CC1.O=C(O)CCC(=O)O` [LOXAPINE SUCCINATE] as the compound, how does the Inhibition read?
**A.** 2.62%

**Q.** How did the Inhibition turn out when `CN1CCC(=C2c3ccccc3CC(=O)c3sccc32)CC1.O=C(O)/C=C/C(=O)O` [KETOTIFEN FUMARATE] was run?
**A.** 3.18%

**Q.** With `CC(CCc1ccccc1)NCC(O)c1ccc(O)c(C(N)=O)c1.Cl` (stereo not drawn) [LABETALOL HYDROCHLORIDE] as the compound, how does the Inhibition read?
**A.** 4.68%

**Q.** Which Inhibition does the source give for `CC(C)(C#N)c1cc(Cn2cncn2)cc(C(C)(C)C#N)c1` [ANASTROZOLE] here?
**A.** 1.23%

**Q.** For `O=C([O-])c1cc(=O)c2c(OCC(O)COc3cccc4oc(C(=O)[O-])cc(=O)c34)cccc2o1.[Na+].[Na+]` [CROMOLYN SODIUM], which Inhibition is on record?
**A.** 2.62%

**Q.** `C#C[C@]1(O)CC[C@H]2[C@@H]3[C@H](C)CC4=C(CCC(=O)C4)[C@H]3CC[C@@]21C` [TIBOLONE] was tested. Which Inhibition did it give?
**A.** 6.29%

**Q.** For `CN1CCN(c2nc3cc(C(F)(F)F)ccc3n3cccc23)CC1.O=C(O)/C=C\C(=O)O.O=C(O)/C=C\C(=O)O`, which Inhibition is on record?
**A.** 3.61%

**Q.** For `CC(C)NCC(O)COc1ccc(COCCOC(C)C)cc1.CC(C)NCC(O)COc1ccc(COCCOC(C)C)cc1.O=C(O)/C=C/C(=O)O` (stereo not drawn) [BISOPROLOL FUMARATE], which Inhibition is on record?
**A.** 0.23%

**Q.** How did the Inhibition turn out when `CCCN[C@H]1CCc2nc(N)sc2C1` [PRAMIPEXOLE] was run?
**A.** 5.21%

**Q.** For `COc1ccc(-c2oc3c(CC=C(C)C)c(O[C@@H]4O[C@H](CO)[C@@H](O)[C@H](O)[C@H]4O)cc(O)c3c(=O)c2O[C@@H]2O[C@@H](C)[C@H](O)[C@@H](O)[C@H]2O)cc1` [ICARIIN], which Inhibition is on record?
**A.** 4.36%

**Q.** With `CCCCNC(=O)NS(=O)(=O)c1ccc(C)cc1` [TOLBUTAMIDE] as the compound, how does the Inhibition read?
**A.** 1.06%

**Q.** `Nc1c2c(nc3c1CCC3)CCCC2` [IPIDACRINE] was tested. Which Inhibition did it give?
**A.** 3.22%

**Q.** How did the Inhibition turn out when `O=C1CC[C@@H](C(=O)N2CSC[C@H]2C(=O)O)N1` [PIDOTIMOD] ([pGlu]-[Thz]-OH) was run?
**A.** 0.05%

**Q.** With `Cc1nc(=O)c2cc(CN(C)c3ccc(C(=O)N[C@@H](CCC(=O)O)C(=O)O)s3)ccc2[nH]1` [RALTITREXED] as the compound, how does the Inhibition read?
**A.** 2.26%

**Q.** Which Inhibition does the source give for `COc1cc(C)c(/C=C/C(C)=C/C=C/C(C)=C/C(=O)O)c(C)c1C` [ACITRETIN] here?
**A.** 3.07%

**Q.** For `CCOC(=O)N1CCC(=C2c3ccc(Cl)cc3CCc3cccnc32)CC1` [LORATADINE], which Inhibition is on record?
**A.** 2.41%

**Q.** For `O=C1c2c(O)cc(O)cc2O[C@H](c2ccc(O)c(O)c2)[C@@H]1O`, which Inhibition is on record?
**A.** 3.45%

**Q.** `O=C(O)c1cc2ccccc2c(Cc2c(O)c(C(=O)O)cc3ccccc23)c1O.OCCOCCN1CCN(C(c2ccccc2)c2ccc(Cl)cc2)CC1` [HYDROXYZINE PAMOATE] was tested. Which Inhibition did it give?
**A.** 5.15%

**Q.** With `Cl.O.c1cnc(N2CCN(Cc3ccc4c(c3)OCO4)CC2)nc1` as the compound, how does the Inhibition read?
**A.** 3.11%

**Q.** How did the Inhibition turn out when `CS(=O)(=O)O.Oc1ccc(C2CNCCc3c2cc(O)c(O)c3Cl)cc1` (stereo not drawn) [FENOLDOPAM MESYLATE] was run?
**A.** 1.85%
